The Inhibition is the change of the read-out against control, counted positive when it falls.

Here are results for 39 compounds from ChEMBL document CHEMBL4513146, “CO-ADD screening of Karazin Kharkiv National University (Ukraine) compounds”.

Entries with a potency or affinity are not part of this list.

For this test, the system named is Cryptococcus neoformans. To be noted: Concentration 32 ug.mL-1; ASSAY_TEST Inhibition of Fungal Growth; detection method Resazurin; Absorption (OD600-OD570); plate type 384well; NBS; CORNING #3640.
On to `C=Cc1ccc(CN(c2cccc(F)c2)S(=O)(=O)c2ccc3nnc(C)n3c2)cc1`, for which the Inhibition is reported as -6.84%.
For `O=C(CCc1nnc2c3cc(-c4ccccc4)nn3ccn12)N1CCN(C(=O)c2ccco2)CC1`, the Inhibition is listed as -4.62%.
Consider `CCOC(=O)c1ccccc1NC(=O)Cn1nc2c(Oc3cccc(OC)c3)nccn2c1=O`, for which the Inhibition was -5.16%.
Turning to `CCOc1ccc(-n2ccn3c(SC(CC)C(=O)Nc4cc(F)ccc4F)nnc3c2=O)cc1` (centres undefined), the Inhibition was -9.91%.
As for `Cc1ccc(NC(=O)Cn2nc3c(N4CC(C)CC(C)C4)nccn3c2=O)c(F)c1` (centres undefined), the Inhibition was -9.98%.
Regarding `CCCn1c(=O)c2sccc2n2c(CCC(=O)NC(C)C34CC5CC(CC(C5)C3)C4)nnc12` (centres undefined), the Inhibition is given as -25.73%.
Take `CSc1cccc(NC(=O)Cn2nc3c(SC4CCCCC4)nccn3c2=O)c1`: the Inhibition was -1.74%.
Consider `O=c1c2nnc(SCc3ccccc3Cl)n2ccn1-c1ccc(F)c(F)c1`, for which the Inhibition is recorded as -8.25%.
As for `O=S(=O)(c1ccc2nncn2c1)N(Cc1ccc(Cl)cc1)c1ccc2c(c1)OCO2`, the Inhibition is listed as -11.3%.
Turning to `Cc1cc2nn(CC(=O)N3CCCc4ccccc43)c(=O)n2c(Nc2ccc(F)cc2)n1`, the Inhibition is reported as -3.85%.
In the case of `Cc1ccc(C)c(NC(=O)Cn2nc3c(N4CCCC(C)C4)nccn3c2=O)c1` (centres undefined) it was -8.1%; in that of `O=C(Cn1nc2ccc(SCc3ccc(Cl)cc3)nn2c1=O)NCc1ccccc1`, -17.55%; in that of `CCCn1c(=O)c2sccc2n2c(=O)n(CC(=O)c3ccc(OC)c(OC)c3)nc12`, -6.57%.
On to `CCOc1ccc(NC(=O)Cn2nc3c(N4CCCC4)nccn3c2=O)cc1`, for which the Inhibition is -8.38%.
`O=C(CSc1nnc2ccc(C(=O)Nc3cccc(F)c3)cn12)Nc1ccc(F)c(F)c1`: the Inhibition was -3.04%.
In the case of `COc1cccc(-c2noc(Cn3nc4ccc(-c5ccccc5)nn4c3=O)n2)c1OC`, the Inhibition is on record as -2.99%.
Regarding `O=c1c2nnc(SCc3cccc(C(F)(F)F)c3)n2ccn1-c1ccc(Br)cc1`, the Inhibition was -8.16%.
As for `COc1ccc(C(=O)CSc2nnc3c(=O)n(-c4ccccc4)ccn23)cc1OC`, the Inhibition is -8.66%.
On to `CC(C)c1nnc2c(=O)n(CC(=O)Nc3cc(Cl)ccc3Cl)c3ccccc3n12`, for which the Inhibition is given as -8.45%.
For `Cc1ccc(-c2cc3c4nnc(CCC(=O)N5CCC(Cc6ccccc6)CC5)n4ccn3n2)cc1C`, the Inhibition was -35.19%.
As for `CSc1ccc(CNC(=O)Cn2nc3c(Oc4ccc(C)cc4)nccn3c2=O)cc1`, the figure is -4.29%; as for `COc1ccc(NC(=O)Cn2nc3ccc(-c4ccccc4)nn3c2=O)cc1Cl`, -3.35%; as for `CCc1cccc(NC(=O)Cn2nc3ccc(SC(C)(C)C)nn3c2=O)c1`, -23.79%.
Turning to `O=C(Cn1nc2c(N3CCOCC3)nccn2c1=O)NCc1ccccc1Cl`, the Inhibition was -5.18%.
Regarding `Cc1cc(C)c(NC(=O)CSc2nnc3ccc(C(=O)Nc4cccc(F)c4)cn23)c(C)c1`, the Inhibition is listed as -5.55%.
As for `COc1cc(NC(=O)Cn2nc3c4c5c(sc4ncn3c2=O)CCCC5)cc(OC)c1OC`, the figure is -14.64%.
For `O=C(CSc1nnc2c(=O)n(-c3ccccc3)ccn12)c1ccc(F)cc1`, the Inhibition is on record as -7.83%.
As to `CCc1nnc2c(=O)n(CC(=O)Nc3ccc(Br)cc3F)c3ccccc3n12`, the Inhibition was -13.86%.
In the case of `CC(=O)c1ccc(NC(=O)Cn2nc3ccc(-c4ccc(C)cc4)nn3c2=O)cc1` it was -11.07%; in that of `CCCCc1ccc(NC(=O)Cn2nc3ccc(-c4ccc(C)c(C)c4)nn3c2=O)cc1`, -8.31%; in that of `COC(=O)c1ccc(NC(=O)Cn2nc3c(N4CCOCC4)nccn3c2=O)cc1`, -14.01%.
Take `Cc1cc(C)cc(Nc2nc(C)cc3nn(CC(=O)Nc4ccccc4)c(=O)n23)c1`: the Inhibition was -8.58%.
Take `CC(C)NC(=O)CSc1nnc2c(=O)n(Cc3ccc(F)cc3)ccn12`: the Inhibition was -22.73%.
As to `CCc1ccccc1NC(=O)Cn1nc2cc(C)nc(Nc3ccc(F)cc3)n2c1=O`, the Inhibition is on record as -17.34%.
As for `Cc1ccccc1NC(=O)Cn1nc2c3cc(-c4ccc(Cl)cc4)nn3ccn2c1=O`, the figure is -18.17%.
For the compound `O=C(Cn1nc2ccc(-c3ccccc3)nn2c1=O)NC1CCCCC1`, the Inhibition is -16.53%.
Regarding `COc1cc(NC(=O)C(C)Sc2nnc3c(=O)n(-c4cccc(OC)c4)ccn23)cc(OC)c1` (centres undefined), the Inhibition is recorded as -10.32%.
In the case of `CCOc1ccc(NC(=O)Cn2nc3c(Sc4ccc(C)cc4C)nccn3c2=O)cc1` it was -11.66%; in that of `Cc1cc2nn(CC(=O)NCc3ccco3)c(=O)n2c(Nc2ccc(C)c(F)c2)n1`, -7.03%.
